Rows were chosen to be rich in hits. Some 12% of all compounds tested hit in one or more screens of this group.
AmpC inh detg = blocks E. coli AmpC beta-lactamase in detergent assay; P00811; AmpC hydrolysis of nitrocefin, absorbance 480 nm, 0.01% Triton; Potency, µM (highest dose often 114 µM), without a hit: top-dose activity change, negative = inhibition, actives largely listed as inhibitors; 370,000 compounds, 0.041% hits; AID 485294;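 note: 0% = no-compound wells and -100% = no-enzyme wells; nearly all actives have a fitted effect of over 25% in size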
Target sequence (P00811 whole entry, looked up): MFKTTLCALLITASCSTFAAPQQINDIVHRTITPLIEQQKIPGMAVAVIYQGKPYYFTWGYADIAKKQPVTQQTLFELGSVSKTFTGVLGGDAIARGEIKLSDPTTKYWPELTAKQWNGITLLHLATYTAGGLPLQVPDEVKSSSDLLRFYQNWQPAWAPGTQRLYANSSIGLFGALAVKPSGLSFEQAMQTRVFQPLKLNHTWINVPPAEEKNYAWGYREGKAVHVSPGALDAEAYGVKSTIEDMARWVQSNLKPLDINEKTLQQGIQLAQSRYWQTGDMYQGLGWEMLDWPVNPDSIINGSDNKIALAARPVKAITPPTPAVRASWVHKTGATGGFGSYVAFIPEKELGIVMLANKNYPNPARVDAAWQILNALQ
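20 mM phosphate pH 7.0 + 0.01% (detergent screen) or 0.0001% Triton X-100; 5.3 nM AmpC reagent; cpd preinc 15 min RT; nitrocefin (800 uM stock) to start; A480 q20 s × 4 min; Activity was normalised to no-enzyme and no-compound control wells.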
Sm TGR block = S. mansoni TGR enzyme inhibition | purified TGR, DTNB reduction, TNB absorbance 405 nm | Potency, µM (highest dose often 114 µM), without a hit: at the top dose activity change, negative = inhibition, usual class: inhibitors | 360,000 compounds, 3% hits | AID 485364 | Q962Y6; note: % is set by controls: 0 for no effect and ±100 for the full control effect; nearly all actives have a fitted effect of over 60% in size
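First, TGR (20 nM dispensed) and NADPH were mixed with compound. Second, a 15 min room-temperature incubation followed. Third, further NADPH and then DTNB were added to start the reaction. Finally, TNB absorbance was monitored kinetically.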
Pf growth 96h = P. falciparum growth inhibition at 96 hour, primary screen for plastid delayed-death inhibitors. P. falciparum luciferase reporter growth, 96 h. Potency, µM (highest dose often 28.7 µM), inactives show at the highest dose activity change, negative = inhibition, actives largely listed as inhibitors. 320,000 compounds, 6.9% hits. AID 504834; note: % is set by controls: 0 for no effect and ±100 for the full control effect
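Readout is luminescence from an integrated firefly luciferase in P. falciparum. Red cells, 2% hematocrit and 0.05% parasitemia final, were cultured with compound through two parasite generations (96 hours) at 37 C, 5% CO2.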
SARS PLP yeast = blocks SARS-CoV papain-like protease in a yeast assay | S. cerevisiae expressing SARS-CoV PLpro, growth rescue | Potency, µM (series often up to 32.9 µM), inactives show top-dose activity, positive = growth rescue, usual class: activators | 330,000 compounds, 0.19% hits; calls by dose curve; note: 0% is about no effect; nearly all actives have a fitted effect of over 55% in size
AmpC inh no detg = inhibitors of E. coli AmpC beta-lactamase without detergent; Potency, µM (series often up to 57.1 µM), for the others: top-dose activity change, negative = inhibition, most hits filed as inhibitors; 330,000 compounds, 0.52% hits; AmpC nitrocefin hydrolysis, absorbance 480 nm, 0.0001% Triton;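 note: plate controls were no compound for no effect and no enzyme for full effect; nearly all actives have a fitted effect of over 20% in size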
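20 mM phosphate pH 7.0 + 0.01% (detergent screen) or 0.0001% Triton X-100; 5.3 nM AmpC reagent; cpd preinc 15 min RT; nitrocefin (800 uM stock) to start; A480 q20 s × 4 min; Activity was normalised to no-enzyme and no-compound control wells.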
Pf growth 48h = P. falciparum growth inhibition at 48 hours (one generation); Potency, µM (highest dose often 28.7 µM), for the others: top-dose activity change, negative = inhibition, most hits filed as inhibitors; P. falciparum luciferase growth in erythrocytes, 48 h; 310,000 compounds, 5.9% hits; note: % is set by controls: 0 for no effect and ±100 for the full control effect
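Cell-based growth assay: transgenic P. falciparum expressing firefly luciferase, cultured in red cells within RPMI 1640 containing 0.5% w/v Albumax, 24 mM bicarbonate and gentamycin. A drop in luciferase activity indicates inhibition.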
* hit, by the source's call; ? = inconclusive; · = no result shown; [ ] = dose if it differs, or a comment. Unless noted, calls come from the whole dose curve; as a rule, active = well fitted curve in the direction sought with a large enough effect; inconclusive = small, poorly fitted or top-dose-only effect, or another doubt; inactive = no such curve, though single readings can be large; an effect the other way counts as inactive or inconclusive. Potency is the fitted concentration of half-maximal effect.

SMILES	AmpC inh detg	Sm TGR block	Pf growth 96h	SARS PLP yeast	AmpC inh no detg	Pf growth 48h
COc1ccc(Nc2nc(N)nc(CSC(=S)N3CCN(c4ccccc4)CC3)n2)cc1	-5%	-3%	12µM*	3%	-26%	?
COc1ccccc1N(C(=O)CNC(=O)c1ccco1)C(C(=O)NC1CCCCC1)c1ccncc1 (configuration not stated)	-3%	2%	14%	0%	2%	-3%
COC(=O)c1cc2ccsc2n1Cc1nc(-c2cccc(Cl)c2)oc1C	-15%	-3%	4.1µM*	5%	-25%	·
Cc1ccc(S(=O)(=O)N2CCN(S(C)(=O)=O)C2)cc1	0%	15%	13µM*	3%	-6%	7%
COc1cc(Cl)c(NC(=O)CN2C(=O)c3cccnc3Sc3ccccc32)c(OC)c1	0%	-6%	·	·	·	·
O=C(C1CCCCC1)N1CCN(S(=O)(=O)c2cccc([N+](=O)[O-])c2)CC1	-8%	-17%	11%	-2%	31%	17%
CC(C)NC(=O)Cn1ccc2cc(S(=O)(=O)N3CCCCCC3)ccc21	17%	4%	·	·	·	·
NC(N)=NC[C@@H]1COC2(CCCCC2)O1	·	·	?	·	·	-4%[12.8 µM]
CCCc1cc(=O)[nH]c2nnc(SCC(=O)Nc3cccc(NC(C)=O)c3)n12	2%	-1%	?	1%	-11%	?
COc1cn(CC(=O)Nc2ccc(F)cc2)c(CN2CCCCC2)cc1=O	9%	5%	·	·	·	·
c1ccc(Cn2nnnc2C(c2cccs2)N2CCSCC2)cc1 (configuration not stated)	-11%	-15%	?	4%	-27%	?
O=C(c1ccc(Cn2cc(Cl)cn2)o1)N1CCN(Cc2ccc3c(c2)OCO3)CC1	-2%	?	13µM*	4%	119%	?
COCCN1CCN(C(=O)C2CCC(=O)N(Cc3ccccc3OC)C2)CC1 (configuration not stated)	2%	-20%	?	-2%	-6%	2%
COc1ccc(C(c2nnnn2Cc2ccccc2)N2CCN(c3nc4ccccc4s3)CC2)cc1 (configuration not stated)	-3%	0%	·	0%	6%	5.2µM*
CCOC(=O)C1CCCN(S(=O)(=O)c2ccc3ccccc3c2)C1 (configuration not stated)	-2%	2%	-6%	24%	5%	102%
Cc1ccc(S(=O)(=O)Nn2c(O)c(C=C3N=c4ccccc4=N3)sc2=S)cc1	-3%	13µM*	41%	-1%	?	?
COc1cccc(-c2cc(C(F)(F)F)n3nc(C(=O)N4CCCCC4c4cccnc4)cc3n2)c1 (configuration not stated)	2%	-2%	?	-4%	2%	3.7µM*
O=[N+]([O-])c1cc(CN2CCOCC2)c2cccnc2c1O	?	35µM*	-16%	0%	-22%	4.1µM*
O=C(N/N=C/c1cccc([N+](=O)[O-])c1)C1CC1c1ccccc1 (configuration not stated)	-7%	1%	12µM*	24%	-21%	0%
CCOC(=O)C1=C(CSc2nc3c(cc2C#N)CN(C)CC3)OC(N)=C(C#N)C1c1ccccc1 (configuration not stated)	-5%	?	-27%[5.75 µM]	-6%	51%	?
COc1cc2nc(-c3ccccc3C)oc(=O)c2cc1OC	5%	-1%	?	-4%	2%	23%
CCc1cc2c(NCCC(=O)O)ncnc2s1	-1%	-22%	12µM*	0%	-11%	18%
COC(=O)c1cc2sccc2n1Cc1nc(-c2cccc(Cl)c2)oc1C	17%	3%	9.3µM*	-3%	-13%	·
O=[N+]([O-])c1ccc(S(=O)(=O)N2CCN(C3CCN(Cc4ccccc4)CC3)CC2)cc1	2%	-4%	26%	2%	-3%	?
Cn1c(=O)c2c(-c3ccccc3Br)n(C(C)(C)C)cc2n(C)c1=O	-7%	43%	·	·	·	·
SMILES	AmpC inh detg	Sm TGR block	Pf growth 96h	SARS PLP yeast	AmpC inh no detg	Pf growth 48h
COc1ccc(-c2ccc(CCC(=O)O)n2CC(C)C)cc1	-5%	10µM*	?	-8%	-33%	·
CCc1ccc(C(=O)c2cn(CC(=O)Nc3ccc4c(c3)OCCO4)c3ccc(CC)cc3c2=O)cc1	3%	-4%	·	·	·	·
COc1ccc2c(CNC3CCCCCC3)c(C(=O)O)n(Cc3ccc(C)cc3)c2c1	0%	-10%	·	·	·	·
COCCNC(=O)C(C)OC(=O)c1cc2occc2n1C (configuration not stated)	-3%	24%	-18%	1%	-3%	10%
NS(=O)(=O)c1ccc(CCNC(=O)c2cnc(Cl)c(Cl)c2)cc1	-4%	-3%	0%	5%	-29%	3%
CC(=O)Nc1ccc(SCC(=O)c2ccc(Br)s2)cc1	-4%	-13%	57%	0%	-43%	37%
O=C1/C(=C/c2ccc([N+](=O)[O-])cc2)C=C(c2ccccc2)N1c1ccccc1	-1%	0%	?	2%	-29%	9%
CCCc1cc(=O)oc2cc(OCC(=O)N3CCN(Cc4ccc5c(c4)OCO5)CC3)ccc12	1%	1%	12µM*	-5%	187%	?
O=c1c2sc3ccccc3c2n(Cc2ccccc2F)c(=O)n1CCc1ccccc1	-10%	-9%	·	·	·	·
N#Cc1c(-c2ccco2)c2c([nH]c1=S)CCCC2	-1%	2.8µM*	10µM*	1%	-42%	-10%
Cc1ccc2c(c1C)NC(=O)C21N2CCCC2C(C(=O)c2ccc3ccccc3c2)C12C(=O)Nc1ccccc12 (configuration not stated)	1%	6%	9.3µM*	0%	-28%	9.3µM*
Cc1cc(=O)[nH]c(N/N=C/c2c(C)nn(-c3ccc(F)cc3)c2Cl)n1	-2%	-1%	10µM*	-2%	-20%	4.7µM*
O=C(NCC(c1cccs1)N1CCOCC1)c1cc([N+](=O)[O-])cc([N+](=O)[O-])c1 (configuration not stated)	?	-3%	17%	9%	-6%	0%
COc1ccc(OC)c(NC(=O)c2cnc3n(c2=O)CCS3)c1	-13%	0%	8.3µM*	2%	-14%	·
CN(C(=O)CSc1nc2ccc(NC(=O)c3cccs3)cc2s1)c1ccccc1	19%	0%	·	·	·	·
CCC1CCCCN1C(=O)CSc1n[nH]c(-c2ccccc2)n1 (configuration not stated)	12%	4%	·	·	·	·
COc1ccc(C(=O)C(CCC(CNC(C)(C)C)C(=O)c2ccc(OC)cc2)CNC(C)(C)C)cc1 (configuration not stated)	-15%	?	?	-33%	-20%	7.4µM*
COc1ccc(Cn2nnnc2C(c2ccncc2)N2CCOCC2)cc1 (configuration not stated)	-1%	25µM*	?	1%	0%	24%
CC1(C)Cc2c(c(N3CCOCC3)nc3sc4c(NCc5ccccc5)nnnc4c23)CS1	?	-16%	1µM*	3%	-16%	·
Cn1nnnc1SCCNCc1ccccc1OCc1ccc(Cl)cc1	3%	7%	12µM*	-18%	69%	?

Assay outcomes: PubChem BioAssay, National Center for Advancing Translational Sciences (NCATS)
